Measured values taken from PubChem BioAssay AID589 (National Center for Advancing Translational Sciences (NCATS), 2007).
About 6,200 (11%) of roughly 59,000 compounds were called active. Roughly 9% stayed inconclusive and do not appear here. No stated cut-off is given here; in the data, active means max dye-equivalent concentration above about 10 nM; inconclusive means mostly about 1.1 nM to 9.6 nM; inactive means weaker than that. Shown is part of a subset that was picked to be rich in actives.

Experiment: qHTS Assay for Spectroscopic Profiling in 4-MU Spectral Region
Details: compound autofluorescence, 340/450 nm, 4-MU equivalents; stronger effect = higher value
Method in brief: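 Intrinsic fluorescence at 340/450 nm (ex/em) was read after 15 min at room temperature in pH 8.0, 100 mM Tris. Each compound concentration expressed as 4-MU-equivalent concentration from a six-point 4-MU standard series on each plate.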

| SMILES | max dye-equivalent concentration |
| --- | --- |
| COc1ccc(N2CCN(C(=O)CSc3ncnc4c3cnn4-c3ccc(OC)cc3)CC2)cc1 | inactive |
| O=C(CCn1c(=S)[nH]c2ccccc2c1=O)NCCCN1CCCC1=O | inactive |
| COc1ccc2[nH]c3c(=O)n(Cc4ccco4)cnc3c2c1 | 92 nM (active) |
| CNC(=O)c1cc2c(ccc3ccccc32)oc1=N | 9900 nM (active) |
| COc1ccc2[nH]c(=O)c(-c3noc(-c4ccc(F)cc4)n3)cc2c1 | 12 nM (active) |
| COc1ccccc1CN1CC2(CCN(S(=O)(=O)c3ccccc3)CC2)C1 | inactive |
| CC(=O)Nc1ccn(Cc2c(F)cccc2Cl)n1 | inactive |
| CCCSc1nc2c(c(=O)[nH]c(=O)n2C)n1CCc1ccccc1 | inactive |
| CCc1ccc(-c2nnn(Cc3nc4ccccc4s3)n2)cc1 | inactive |
| CCc1ccc(Nc2ncc3c(n2)CC(c2ccco2)CC3=O)cc1 (configuration not stated) | 38 nM (active) |
| COc1ccc(F)cc1S(=O)(=O)Nc1ccc2c(c1)OCO2 | inactive |
| CCN(CC)CCCN1C(=O)C(=O)/C(=C(/O)c2c(C)nc3ccccn23)C1c1ccc(C)o1 (configuration not stated) | inactive |
| Cc1cc(C)c(C)c(S(=O)(=O)Nc2ccc(O)cc2)c1C | inactive |
| CC1(C)CC(=O)NC=C(c2ccccc2)C1 | inactive |
| N#Cc1c(N)n(CCOC(=O)c2ccc(Cl)cc2)c2nc3ccccc3nc12 | 600 nM (active) |
| CCCCn1c(CN2CCN(CCO)CC2)nc2ccccc21 | inactive |
| C[N+](C)(CCCCCC[N+](C)(C)CCCN1C(=O)c2cccc3cccc(c23)C1=O)CCCN1C(=O)c2cccc3cccc(c23)C1=O | 260 nM (active) |
| COc1ccccc1C(=O)N1CCNC(=O)C1CC(=O)Nc1ccc(Cl)cc1 (configuration not stated) | inactive |
| CCCC(=O)NC(C)C(c1cccs1)N1CCN(c2ccccc2)CC1 (configuration not stated) | inactive |

| SMILES | max dye-equivalent concentration |
| --- | --- |
| Cc1noc(C)c1S(=O)(=O)Nc1ccc(C(=O)O)cc1 | inactive |
| CCCCNC(=O)c1ccccc1NC(=O)c1ccccc1N(C)S(C)(=O)=O | inactive |
| CC(=NCC1CCCO1)c1c(O)[nH]c(=O)[nH]c1=O (configuration not stated) | inactive |
| CCOC(=O)N1CCN(C(=O)C2CCN(c3ncnc4c3sc3cccc(F)c34)CC2)CC1 | 18 nM (active) |
| O=C(CNS(=O)(=O)c1cccc(C(F)(F)F)c1)Nc1ccccc1F | inactive |
| O=C(O)c1cscn1 | inactive |
| C=CCNc1nc(C)nc(OC)n1 | inactive |
| COC(=O)C1=C(C)OC(N)=C(C#N)C1c1cc(OC)ccc1OC (configuration not stated) | inactive |
| Cc1cc(NC(=O)CCC(=O)N(c2ccccc2)C(C(=O)NC2CCCC2)c2ccncc2)no1 (configuration not stated) | inactive |
| O=c1[nH]c(=O)c2nc3ccccc3nc2[nH]1 | 210 nM (active) |
| O=C(Nc1c[nH]c(=O)[nH]c1=O)Oc1ccccc1 | inactive |
| O=C(c1ccccc1)c1ccc(OC(=O)N2CCCC2)cc1 | inactive |
| CCn1ccnc1C[C@@H]1COc2ccccc2O1 | inactive |
| Cc1ccc(Oc2nc3ccccc3n3c(C)nnc23)cc1 | inactive |
| CC(=O)c1cccc(NC(=O)N2CCCC2C(=O)NCCC(C)C)c1 (configuration not stated) | inactive |
| N#Cc1nc(-c2ccc(OCc3ccccc3)cc2)oc1NCCCN1CCOCC1 | inactive |
| c1ccc2sc(SCCSc3nc4ccccc4s3)nc2c1 | inactive |
| CSc1nc(N)c(C#N)c(-c2ccccc2Cl)c1C#N | inactive |
| CCC(=O)Nc1cccc(NC(=O)CSc2nnc(-c3ccc(NS(C)(=O)=O)cc3)n2C)c1 | inactive |

| SMILES | max dye-equivalent concentration |
| --- | --- |
| Cc1cc(=O)oc(C)c1C(=O)NC1CC(C)(C)NC(C)(C)C1 | inactive |
| CCOc1cc(N2CCOCC2)c(OCC)cc1NC(=O)COc1cccc2cccnc12 | 16 nM (active) |
| NC(=O)CSc1c[nH]c2ccccc12 | inactive |
| CN1CCN(CCCNC(=O)c2cc3c(=O)oc4ccccc4c3s2)CC1 | inactive |
| Cc1nc2ccccc2cc1O | 2300 nM (active) |
| O=C(NCc1ccc2c(c1)OCO2)c1ccc2c(c1)C(=O)N(CC1CCCO1)C2=O (configuration not stated) | inactive |
| Fc1ccc2nc(-c3ccccc3)nc(SCc3nnc(-c4ccccc4)o3)c2c1 | 29 nM (active) |
| COc1ccc2[nH]c(=O)c(CN(CC3CCCO3)C(=O)Nc3ccccc3)cc2c1 (configuration not stated) | 110 nM (active) |
| CCN1C(=O)/C(=C\N2CCN(c3ccccc3)CC2)SC1=S | inactive |
| CC1(C)CC(=O)C=C(NCCCN2CCCC2=O)C1 | inactive |
| COc1ccccc1CNc1ncnc2ccc(-c3ccc4c(c3)OCO4)cc12 | inactive |
| CCOC(=O)c1sc2nc(CSCC(=O)OCc3ccc(C(=O)OC)o3)[nH]c(=O)c2c1C | inactive |
| CCn1c(SCC(=O)Nc2cc(C)c(Cl)cc2OC)nnc1-c1ccco1 | inactive |
| O=C(c1ccco1)N1CCN(C(=O)C2c3ccccc3Oc3ccccc32)CC1 | inactive |
| O=C(CCCn1c(SCC(=O)c2ccc(F)cc2)nc2ccccc2c1=O)NCc1ccco1 | inactive |
| Cc1cc2c(cc1C)NC1=C(N2)O[C@H](c2c[nH]c3ccc(COc4ccccc4)cc23)C1=O | inactive |
| COCCn1c(=O)c(-c2cc(F)cc(F)c2)nc2cnc(N3CCNCC3)nc21 | 350 nM (active) |
| C[C@H](NC(=O)NCCc1ccccc1)C(=O)O | inactive |
| CCOC(=O)C1CCCN(C(=O)c2cncc(Br)c2)C1 (configuration not stated) | inactive |
